Test [1] can be described thus: NCI Yeast Anticancer Drug Screen. Data for the rad50 strain (AID 155).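 Further: 0% = growth of vehicle-only cultures of the same strain.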 Conditions: S. cerevisiae rad50 strain growth inhibition, active compounds read high. The gist of the method: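 A DNA repair-deficient yeast mutant serves as the test organism; compound-induced growth inhibition is calculated against vehicle-treated cells.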
Test [2] can be described thus: NCI Yeast Anticancer Drug Screen. Data for the mec2-1 strain (AID 157). Conditions: S. cerevisiae mec2-1 strain, active compounds read high. The method in brief: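 Using mec2-1 yeast: add compound, measure growth, express inhibition versus vehicle-treated cultures.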
The nature of test [3]: NCI Yeast Anticancer Drug Screen. Data for the sgs1 mgt1 strain (AID 161).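 Further: 0% = growth of cultures given vehicle only.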 Conditions: S. cerevisiae sgs1 mgt1 strain, active compounds read high. The method in brief: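 Yeast cells carrying a defined DNA-repair defect were exposed to test compounds. Growth inhibition was measured relative to vehicle-treated controls.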
The nature of test [4]: NCI Yeast Anticancer Drug Screen. Data for the cln2 rad14 strain (AID 165).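 Further: 0% = growth equal to vehicle treated cultures.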 Conditions: S. cerevisiae cln2 rad14 strain, active compounds read high. The gist of the method: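 Yeast strain cln2 rad14, bearing defects in cell cycle control and DNA repair, serves as the test system; values reflect growth inhibition compared with vehicle.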
Test [5] is described as follows: NCI Yeast Anticancer Drug Screen. Data for the bub3 strain (AID 167). The settings on record: S. cerevisiae bub3 mutant strain, active compounds read high. The method in brief:
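Inhibition values come from growth of compound-treated mutant yeast normalised to vehicle-treated controls.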

A short description of test [6]: NCI Yeast Anticancer Drug Screen. Data for the wt2 strain (AID 169).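 Further: 0% = growth of vehicle-treated yeast cultures.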 Conditions: S. cerevisiae wt2 strain growth inhibition, active compounds read high. The gist of the method: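 Treated yeast vs. vehicle-treated yeast: growth inhibition determined.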
Test [7] in a line: NCI Yeast Anticancer Drug Screen. Data for the mlh1 rad18 strain (AID 175). The settings on record: S. cerevisiae mlh1 rad18 strain growth inhibition, active compounds read high. The method in brief: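 Steps: expose repair-defective yeast to compound; measure growth; express inhibition against vehicle-treated controls.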
The mark [8] stands for this setting: at 5.0 µM (retest, dose inferred, filed as 0.5).
Where [9] appears, read: at 50.0 µM (retest, dose inferred, filed as 5.0).

About 79,000 compounds went through this panel and 15% of them were active in at least one assay; those are over-represented in the sample as a whole. Activity calls are given as the source filed them. No stated cut-off is given here; in the data, active means growth inhibition above about 70%; inactive means the rest.

Regarding `CCSC1=C(C)C(=O)c2ccccc2C1=O`, the growth inhibition is 35% (inactive) in test [1] (setting [8]); 99% (active) in test [1] (setting [9]); 70.1% (active) in test [1] (at 50.0 µM); 32% (inactive) in test [2] (setting [8]); 99% (active) in test [2] (setting [9]); 50.1% (inactive) in test [2] (at 50.0 µM). The growth inhibition in test [3] (setting [8]) is 7% (inactive); in test [3] (setting [9]) it was 26% (inactive); in test [3] (at 50.0 µM) it was 74.2% (active); in test [4] (setting [8]) it was 44% (inactive); in test [4] (setting [9]), 34% (inactive); in test [4] (at 50.0 µM), 41.9% (inactive). Further, the growth inhibition in test [5] (setting [8]) was -6% (inactive); in test [5] (setting [9]), 36% (inactive); in test [5] (at 50.0 µM) it was 77.2% (active); in test [6] (at 1.2 µM), 18% (inactive); in test [6] (at 3.7 µM), 11% (inactive); in test [6] (at 11.0 µM) it was 6% (inactive). The growth inhibition in test [6] (at 33.0 µM) was 20% (inactive); in test [6] (at 100.0 µM), 98% (active); in test [7] (setting [8]), 11% (inactive); in test [7] (setting [9]), 62% (inactive); in test [7] (at 50.0 µM), 55% (inactive).
In the case of `Cc1ccc(S(=O)(=O)NC2CCCCCCC2)cc1`, the growth inhibition is 45% (inactive) in test [1] (setting [8]); 96% (active) in test [1] (setting [9]); 77% (active) in test [1] (at 50.0 µM); 30% (inactive) in test [2] (setting [8]); 89% (active) in test [2] (setting [9]); 64.2% (inactive) in test [2] (at 50.0 µM). Further, the growth inhibition was 42% (inactive) in test [3] (setting [8]); 16% (inactive) in test [3] (setting [9]); 79% (active) in test [3] (at 50.0 µM); 48% (inactive) in test [4] (setting [8]); 46% (inactive) in test [4] (setting [9]); 60% (inactive) in test [4] (at 50.0 µM). Also, the growth inhibition in test [5] (setting [8]) is 97% (active); in test [5] (setting [9]), 95% (active); in test [5] (at 50.0 µM) it was 89.3% (active); in test [6] (at 1.2 µM), -4% (inactive); in test [6] (at 3.7 µM), -17% (inactive); in test [6] (at 11.0 µM) it was -23% (inactive). Moreover, the growth inhibition in test [6] (at 33.0 µM) was 23% (inactive); in test [6] (at 100.0 µM), 98% (active); in test [7] (setting [8]) it was 40% (inactive); in test [7] (setting [9]) it was 99% (active); in test [7] (at 50.0 µM), 82.8% (active).
Consider `CC(C)N1CSC(=S)N(Cc2ccccc2)C1`, for which the growth inhibition is 55% (inactive) in test [1] (setting [8]); 91% (active) in test [1] (setting [9]); 77.7% (active) in test [1] (at 50.0 µM); 46% (inactive) in test [2] (setting [8]); 92% (active) in test [2] (setting [9]); 81.5% (active) in test [2] (at 50.0 µM). The growth inhibition is -5% (inactive) in test [3] (setting [8]); 98% (active) in test [3] (setting [9]); 46.3% (inactive) in test [3] (at 50.0 µM); 56% (inactive) in test [4] (setting [8]); 92% (active) in test [4] (setting [9]); 19.5% (inactive) in test [4] (at 50.0 µM). Moreover, the growth inhibition is 6% (inactive) in test [5] (setting [8]); 92% (active) in test [5] (setting [9]); 88.2% (active) in test [5] (at 50.0 µM); 0% (inactive) in test [6] (at 1.2 µM); 7% (inactive) in test [6] (at 3.7 µM); 23% (inactive) in test [6] (at 11.0 µM). Also, the growth inhibition in test [6] (at 33.0 µM) was 55% (inactive); in test [6] (at 100.0 µM) it was 67% (inactive); in test [7] (setting [8]) it was 30% (inactive); in test [7] (setting [9]), 66% (inactive); in test [7] (at 50.0 µM), 59.5% (inactive).
With `Oc1ccc(Cc2ccccc2)cc1`, the growth inhibition in test [1] (setting [8]) was 1% (inactive); in test [1] (setting [9]), 14% (inactive); in test [1] (at 50.0 µM), 63.6% (inactive); in test [2] (setting [8]) it was -3% (inactive); in test [2] (setting [9]), 14% (inactive); in test [2] (at 50.0 µM), 34% (inactive). Further, the growth inhibition in test [3] (setting [8]) was -4% (inactive); in test [3] (setting [9]), 15% (inactive); in test [3] (at 50.0 µM) it was 23.8% (inactive); in test [4] (setting [8]) it was -5% (inactive); in test [4] (setting [9]), -12% (inactive); in test [4] (at 50.0 µM), -18.6% (inactive). In addition, the growth inhibition in test [5] (setting [8]) was -2% (inactive); in test [5] (setting [9]) it was 6% (inactive); in test [5] (at 50.0 µM), 42.2% (inactive).
As for `CS(=O)(=O)OCCN(CCOS(C)(=O)=O)c1ccc(C=Nc2ccc(-c3csc(Cc4ccccc4)n3)cc2)c(Cl)c1`, the growth inhibition is 16% (inactive) in test [1] (setting [8]); 95% (active) in test [1] (setting [9]); 71.2% (active) in test [1] (at 50.0 µM); 7% (inactive) in test [2] (setting [8]); 93% (active) in test [2] (setting [9]); 76.6% (active) in test [2] (at 50.0 µM). The growth inhibition is -22% (inactive) in test [3] (setting [8]); 83% (active) in test [3] (setting [9]); 71% (active) in test [3] (at 50.0 µM); 7% (inactive) in test [4] (setting [8]); 85% (active) in test [4] (setting [9]); 77% (active) in test [4] (at 50.0 µM). Also, the growth inhibition in test [5] (setting [8]) is -35% (inactive); in test [5] (setting [9]), 78% (active); in test [5] (at 50.0 µM) it was 76% (active); in test [7] (setting [8]), 15% (inactive); in test [7] (setting [9]) it was 94% (active).
For `Cc1ccc2c(c1)C1(C)OC(C=CC1=O)O2` (centres undefined), the growth inhibition was 88% (active) in test [1] (setting [8]); 100% (active) in test [1] (setting [9]); 88.2% (active) in test [1] (at 50.0 µM); 97% (active) in test [2] (setting [8]); 99% (active) in test [2] (setting [9]); 91% (active) in test [2] (at 50.0 µM). The growth inhibition in test [3] (setting [8]) was 91% (active); in test [3] (setting [9]), 100% (active); in test [3] (at 50.0 µM), 91% (active); in test [4] (setting [8]), 82% (active); in test [4] (setting [9]) it was 99% (active); in test [4] (at 50.0 µM), 90.5% (active). The growth inhibition in test [5] (setting [8]) is 97% (active); in test [5] (setting [9]) it was 100% (active); in test [5] (at 50.0 µM), 87.8% (active); in test [7] (setting [8]), 94% (active); in test [7] (setting [9]), 99% (active).
As for `Nc1nc(N)c2c(Cl)c(CNc3ccc(Cl)c(Cl)c3)ccc2n1`, the growth inhibition in test [1] (setting [8]) was 82% (active); in test [1] (setting [9]), 98% (active); in test [1] (at 50.0 µM) it was 88.1% (active); in test [2] (setting [8]) it was 97% (active); in test [2] (setting [9]), 98% (active); in test [2] (at 50.0 µM) it was 91% (active). Also, the growth inhibition in test [3] (setting [8]) was 81% (active); in test [3] (setting [9]), 98% (active); in test [3] (at 50.0 µM), 90.8% (active); in test [4] (setting [8]) it was 46% (inactive); in test [4] (setting [9]), 98% (active); in test [4] (at 50.0 µM), 89.9% (active). Also, the growth inhibition in test [5] (setting [8]) is 74% (active); in test [5] (setting [9]) it was 98% (active); in test [5] (at 50.0 µM), 89.7% (active); in test [7] (setting [8]), 75% (active); in test [7] (setting [9]) it was 98% (active).
For `C/C(N=NC(=S)N1CCCCCC1)=C1\C=CC=CN1O`, the growth inhibition in test [1] (setting [8]) was 17% (inactive); in test [1] (setting [9]), 38% (inactive); in test [1] (at 50.0 µM), 72.9% (active); in test [2] (setting [8]), 12% (inactive); in test [2] (setting [9]) it was 31% (inactive); in test [2] (at 50.0 µM), 74.2% (active). Also, the growth inhibition in test [3] (setting [8]) was 14% (inactive); in test [3] (setting [9]), 27% (inactive); in test [3] (at 50.0 µM) it was 68.4% (inactive); in test [4] (setting [8]), 19% (inactive); in test [4] (setting [9]) it was 31% (inactive); in test [4] (at 50.0 µM), 30.6% (inactive). The growth inhibition is 21% (inactive) in test [5] (setting [8]); 33% (inactive) in test [5] (setting [9]); 69% (inactive) in test [5] (at 50.0 µM); 24% (inactive) in test [7] (setting [8]); 44% (inactive) in test [7] (setting [9]).
As to `CCN(CCO)CCNc1ccc(C)c2sc3ccccc3c(=O)c12`, the growth inhibition in test [1] (setting [8]) was 36% (inactive); in test [1] (setting [9]) it was 98% (active); in test [1] (at 50.0 µM) it was 88.2% (active); in test [2] (setting [8]) it was 13% (inactive); in test [2] (setting [9]) it was 92% (active); in test [2] (at 50.0 µM) it was 90.7% (active). The growth inhibition in test [3] (setting [8]) is 9% (inactive); in test [3] (setting [9]) it was 98% (active); in test [3] (at 50.0 µM), 91.8% (active); in test [4] (setting [8]) it was 21% (inactive); in test [4] (setting [9]) it was 94% (active); in test [4] (at 50.0 µM), 90.8% (active). For the same compound, the growth inhibition in test [5] (setting [8]) was 6% (inactive); in test [5] (setting [9]), 98% (active); in test [5] (at 50.0 µM), 90.5% (active); in test [7] (setting [8]), 23% (inactive); in test [7] (setting [9]), 98% (active).

Source of the values: PubChem BioAssay (NCI).
